Data from PubChem BioAssay (NCI).
“And” between values parts separate entries of the source, which are not always exact repeats. Equal entries are not always repeated. Compounds without any hit were thinned out: in the full panel of roughly 79,000, 15% have a hit. The source made the active and inactive calls. No stated cut-off is given here; in the data, active means growth inhibition above about 70%; inactive means the rest.

Experiment: NCI Yeast Anticancer Drug Screen. Data for the rad50 strain (AID 155);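 further: 0% = growth of vehicle-only cultures of the same strain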
Settings: S. cerevisiae rad50 strain growth inhibition; at 5.0 µM (retest, dose inferred, filed as 0.5); hits give high values
Summary of the method: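 A DNA repair-deficient yeast mutant serves as the test organism; compound-induced growth inhibition is calculated against vehicle-treated cells.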

Row | Compound | growth inhibition
1 | O=C1/C(=C/c2ccccc2)CCCC1CN1CCCCC1 (stereo not drawn) | 29% (inactive)
2 | C#CCN(Cc1ccc2nc(N)[nH]c(=O)c2c1)c1ccc(C(=O)NC(CCC(=O)O)C(=O)O)cc1 (stereo not drawn) | 12% (inactive) and 1% (inactive)
3 | CCOC1(c2cccc([N+](=O)[O-])c2)c2ccccc2Oc2ccccc21 | 41% (inactive)
4 | O=C(O)CNC(=S)Nc1ccccc1 | 51% (inactive)
5 | N/C(=N/N=C/c1cc(Br)cc(Br)c1O)NO | -1% (inactive)
6 | C[Si](C)(C)/C=C/CCNC(C#N)c1ccccc1 (stereo not drawn) | 98% (active)
7 | CCCCCCCCCCCCCCCCOP(=O)(O)OCC(N)C(=O)O (stereo not drawn) | -25% (inactive)
8 | CC1=C(C(=O)NCc2ccccc2)C(c2ccccc2)C(C(=O)NCc2ccccc2)=C(C)N1 | 2% (inactive)
9 | O=[N+]([O-])c1cc(S(=O)(=O)Nc2ccccc2)ccc1Nc1ccccc1 | 51% (inactive)
10 | COc1cc2ccnc(-c3c4ccccc4c(N)c4c(OC)c(OC)ccc34)c2cc1OC | 78% (active)
11 | CCOC(=O)C(Br)C(Br)c1ccccc1Cl (stereo not drawn) | 23% (inactive)
12 | CCOC(=O)C1=C(C)NC(C)=C(C(=O)OCCNC(=O)c2ccc(N=[N+]=[N-])cc2)C1c1ccccc1C(F)(F)F (stereo not drawn) | 3% (inactive)
13 | Cc1cc(C)c(NC(=S)NC(=O)c2ccccc2)cc1C | -13% (inactive)
14 | CNCCCNc1c2ccccc2nc2cccc([N+](=O)[O-])c12 | 77% (active)
15 | COc1c(O)c(C=O)c(Br)c(C=O)c1O | 16% (inactive)
16 | Cc1c(C)c(C)c(CSC(=N)N)c(C)c1C | 46% (inactive)
17 | O=C(CSC(=S)N1CCCCC1)Nc1nc2c(s1)CCCC2 | 31% (inactive)
18 | CNC(=O)OCc1c(COC(=O)NC)c(-c2ccc(Cl)cc2)n2c1CCC2 | 21% (inactive)
19 | CC(=O)OC1CC2C(C)(C)C(=O)C=C[C@]2(C)C2CCC3(C)C(=CCC3[C@H](CO)C[C@H](O)C(=O)C(C)(C)O)[C@]12C (stereo partly drawn) | -14% (inactive)
20 | CCCCCCOC(=O)NCCOC(=O)Nc1ccccc1 | 0% (inactive)

Row | Compound | growth inhibition
21 | C[C](C)(C)[Ge]([O][Ge]([c]1ccccc1)[c]1ccccc1)([O][Ge]([c]1ccccc1)[c]1ccccc1)[C](C)(C)C | 12% (inactive)
22 | CCc1c(Cl)c(C)cc(O)c1Cl | 38% (inactive)
23 | Cc1nc(Nc2ccccc2[N+](=O)[O-])sc1C(=O)CC(=O)C(=O)Nc1c(C(C)C)cccc1C(C)C | 10% (inactive)
24 | O=[N+]([O-])c1cccc2nc3ccccc3c(NCCCn3ccnc3[N+](=O)[O-])c12 | 24% (inactive)
25 | CCCCCCC(O)CNCc1ccnc2ccc(OC)cc12 (stereo not drawn) | 8% (inactive)
26 | Cc1c2cccc(Sc3ccccc3)c2c2c3c(cccc13)[S+](c1ccccc1)C2 (stereo not drawn) | 58% (inactive)
27 | C=C1CCC(O)C/C1=C/C=C1\CCCC2(C)C1CCC2C(C)CCCC(C)C (stereo not drawn) | 13% (inactive)
28 | NC1=NNC2(C(N)=N1)c1ccccc1-c1ccccc12 | -32% (inactive)
29 | COc1cc2cc3c4cc(OC)c(OC)cc4cc[n+]3c(C)c2cc1OC | 59% (inactive)
30 | COC(=O)NC1C(C)OC(OC2C/C=C(/C)C3C=CC4C(OC5CC(OC6CC(O)C(OC7CC(O)C(OC)C(C)O7)C(C)O6)C(O)C(C)O5)C(C)CC(C)C4C3(C)/C(O)=C3\C(=O)OC4(CC(C)C(CO)=CC4/C=C\2C)C3=O)CC1(C)[N+](=O)[O-] (stereo not drawn) | 23% (inactive)
31 | O=C1CSC(c2cccc(Cl)c2)N1c1ccc(-c2ccc(-n3c(-c4ccccc4)nc4ccccc4c3=O)cc2)cc1 (stereo not drawn) | -2% (inactive)
32 | CCOC(=O)C(C(=O)OCC)=P(c1ccccc1)(c1ccccc1)c1ccccc1 | -2% (inactive)
33 | COc1ccc(N=CN(C)C)c(C)c1 | 50% (inactive)
34 | Cc1cc(S(=O)(=O)Nc2nnc3cnc4ccccc4n23)c(S)cc1Cl | -3% (inactive)
35 | O=C(Oc1ccc2c(c1)CN(Cc1ccccc1)CO2)c1ccccc1 | -1% (inactive)
36 | CN(C)[C@@H]1C(=O)C(C(N)=O)=C(O)[C@@]2(O)C(=O)C3=C(O)c4c(O)cccc4C[C@H]3C[C@@H]12 | 7% (inactive)
37 | O=[N+]([O-])c1ccc2c(c1)/C(=N/N=C1c3ccccc3Cc3ccccc31)c1cc([N+](=O)[O-])cc([N+](=O)[O-])c1-2 | 9% (inactive)
38 | Cc1nc2c(Br)cc(Br)cc2c(=O)n1-c1ccccc1NC1OCC(O)C(O)C1O (stereo not drawn) | 10% (inactive) and 17% (inactive)
39 | Cc1cc(N(CCOS(C)(=O)=O)CCOS(C)(=O)=O)ccc1C=Nc1ccc(-c2nc(Cc3ccccc3)sc2C)cc1 | 44% (inactive) and 1% (inactive)

Same assay, conditions: S. cerevisiae rad50 strain growth inhibition; at 11.0 µM; hits give high values

Row | Compound | growth inhibition
40 | O=C1/C(=C/c2ccccc2)CCCC1CN1CCCCC1 (stereo not drawn) | 39% (inactive)
41 | C#CCN(Cc1ccc2nc(N)[nH]c(=O)c2c1)c1ccc(C(=O)NC(CCC(=O)O)C(=O)O)cc1 (stereo not drawn) | 26% (inactive)
42 | CCOC1(c2cccc([N+](=O)[O-])c2)c2ccccc2Oc2ccccc21 | 4% (inactive)
43 | O=C(O)CNC(=S)Nc1ccccc1 | -48% (inactive)
44 | N/C(=N/N=C/c1cc(Br)cc(Br)c1O)NO | 6% (inactive)
45 | C[Si](C)(C)/C=C/CCNC(C#N)c1ccccc1 (stereo not drawn) | 47% (inactive)
46 | CCCCCCCCCCCCCCCCOP(=O)(O)OCC(N)C(=O)O (stereo not drawn) | 42% (inactive)
47 | CC1=C(C(=O)NCc2ccccc2)C(c2ccccc2)C(C(=O)NCc2ccccc2)=C(C)N1 | 22% (inactive)
48 | O=[N+]([O-])c1cc(S(=O)(=O)Nc2ccccc2)ccc1Nc1ccccc1 | 93% (active)
49 | COc1cc2ccnc(-c3c4ccccc4c(N)c4c(OC)c(OC)ccc34)c2cc1OC | 77% (active)
50 | CCOC(=O)C(Br)C(Br)c1ccccc1Cl (stereo not drawn) | 68% (inactive)
51 | CCOC(=O)C1=C(C)NC(C)=C(C(=O)OCCNC(=O)c2ccc(N=[N+]=[N-])cc2)C1c1ccccc1C(F)(F)F (stereo not drawn) | 17% (inactive)
52 | Cc1cc(C)c(NC(=S)NC(=O)c2ccccc2)cc1C | -52% (inactive)
53 | CNCCCNc1c2ccccc2nc2cccc([N+](=O)[O-])c12 | 91% (active)
54 | COc1c(O)c(C=O)c(Br)c(C=O)c1O | 15% (inactive)
55 | Cc1c(C)c(C)c(CSC(=N)N)c(C)c1C | -9% (inactive)
56 | O=C(CSC(=S)N1CCCCC1)Nc1nc2c(s1)CCCC2 | -16% (inactive)
57 | CNC(=O)OCc1c(COC(=O)NC)c(-c2ccc(Cl)cc2)n2c1CCC2 | -40% (inactive)
58 | CC(=O)OC1CC2C(C)(C)C(=O)C=C[C@]2(C)C2CCC3(C)C(=CCC3[C@H](CO)C[C@H](O)C(=O)C(C)(C)O)[C@]12C (stereo partly drawn) | -16% (inactive)
59 | CCCCCCOC(=O)NCCOC(=O)Nc1ccccc1 | 7% (inactive)

Row | Compound | growth inhibition
60 | C[C](C)(C)[Ge]([O][Ge]([c]1ccccc1)[c]1ccccc1)([O][Ge]([c]1ccccc1)[c]1ccccc1)[C](C)(C)C | 42% (inactive)
61 | CCc1c(Cl)c(C)cc(O)c1Cl | -27% (inactive)
62 | Cc1nc(Nc2ccccc2[N+](=O)[O-])sc1C(=O)CC(=O)C(=O)Nc1c(C(C)C)cccc1C(C)C | -17% (inactive)
63 | O=[N+]([O-])c1cccc2nc3ccccc3c(NCCCn3ccnc3[N+](=O)[O-])c12 | 86% (active)
64 | CCCCCCC(O)CNCc1ccnc2ccc(OC)cc12 (stereo not drawn) | 11% (inactive)
65 | Cc1c2cccc(Sc3ccccc3)c2c2c3c(cccc13)[S+](c1ccccc1)C2 (stereo not drawn) | 97% (active)
66 | C=C1CCC(O)C/C1=C/C=C1\CCCC2(C)C1CCC2C(C)CCCC(C)C (stereo not drawn) | 5% (inactive)
67 | NC1=NNC2(C(N)=N1)c1ccccc1-c1ccccc12 | -9% (inactive)
68 | COc1cc2cc3c4cc(OC)c(OC)cc4cc[n+]3c(C)c2cc1OC | 3% (inactive)
69 | COC(=O)NC1C(C)OC(OC2C/C=C(/C)C3C=CC4C(OC5CC(OC6CC(O)C(OC7CC(O)C(OC)C(C)O7)C(C)O6)C(O)C(C)O5)C(C)CC(C)C4C3(C)/C(O)=C3\C(=O)OC4(CC(C)C(CO)=CC4/C=C\2C)C3=O)CC1(C)[N+](=O)[O-] (stereo not drawn) | 22% (inactive)
70 | O=C1CSC(c2cccc(Cl)c2)N1c1ccc(-c2ccc(-n3c(-c4ccccc4)nc4ccccc4c3=O)cc2)cc1 (stereo not drawn) | 7% (inactive)
71 | CCOC(=O)C(C(=O)OCC)=P(c1ccccc1)(c1ccccc1)c1ccccc1 | -3% (inactive)
72 | COc1ccc(N=CN(C)C)c(C)c1 | -19% (inactive)
73 | Cc1cc(S(=O)(=O)Nc2nnc3cnc4ccccc4n23)c(S)cc1Cl | 2% (inactive)
74 | O=C(Oc1ccc2c(c1)CN(Cc1ccccc1)CO2)c1ccccc1 | 17% (inactive)
75 | CN(C)[C@@H]1C(=O)C(C(N)=O)=C(O)[C@@]2(O)C(=O)C3=C(O)c4c(O)cccc4C[C@H]3C[C@@H]12 | 9% (inactive)
76 | O=[N+]([O-])c1ccc2c(c1)/C(=N/N=C1c3ccccc3Cc3ccccc31)c1cc([N+](=O)[O-])cc([N+](=O)[O-])c1-2 | 96% (active)
77 | Cc1nc2c(Br)cc(Br)cc2c(=O)n1-c1ccccc1NC1OCC(O)C(O)C1O (stereo not drawn) | 18% (inactive)
78 | Cc1cc(N(CCOS(C)(=O)=O)CCOS(C)(=O)=O)ccc1C=Nc1ccc(-c2nc(Cc3ccccc3)sc2C)cc1 | 71% (active)
